The values that follow come from PubChem BioAssay (NCATS).

SMILES strings stand for the structures. Results filed as inconclusive are left out. A number with no mark means an inactive call. Active and inactive are the calls of the source. Calls come from the whole dose curve; as a rule, active = well fitted cell-killing curve with a large enough effect; inconclusive = small, poorly fitted or top-dose-only effect, or effect the other way; inactive = no such curve, though single readings can be large or run the other way.
Potency is the fitted concentration of half-maximal effect.

The nature of one test: Quantitative High-Throughput drug screen in 47 multiple myeloma cell lines against the NCATS MIPE library collection: L363_DSMZ cell viability assay (AID 1918984). Note: nearly all actives have a fitted effect of over 40% in size. Particulars: L363 myeloma viability, CellTiter-Glo ATP luminescence, 48 h; series mostly up to 45.8 µM; viability (% of control): at the top concentration. The method in brief: (§1)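 qHTS format: cells plated (500/well), pin-dosed with MIPE 4.0 compounds, kept 48 h at 37 °C. Readout was CellTiter-Glo luminescence, median RLU.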
For orientation: Cellular ATP, detected with luciferase, serves as a proxy for viable cell number.
Turning to `COC(=O)Nc1nc2ccc(C(=O)c3cccs3)cc2[nH]1`, the Potency is 0.001 µM (active).
As to `CN(C)CCCN1c2ccccc2CCc2ccc(Cl)cc21`, the Potency is 16.6 µM (active).
Turning to `COc1nc(C)nc(Cl)c1NC1=NCCN1`, the “viability (% of control)” value is 100%.
Consider `NC(=O)NO`, for which the Potency was 5.9 µM (active).
Regarding `Cn1cnc2c1c(=O)[nH]c(=O)n2C`, the Potency is 7.43 µM (active).
Take `OCCN1CCN(CCCN2c3ccccc3Sc3ccc(C(F)(F)F)cc32)CC1`: the Potency was 7.43 µM (active).
For the compound `NC(=O)OCC(COC(N)=O)c1ccccc1`, the “viability (% of control)” value was 97.6%.
Take `C[C@@H]1CC(=O)NN=C1c1ccc(NN=C(C#N)C#N)cc1`: the “viability (% of control)” value is 90.4%.
As for `O=C1c2c(O)ccc(O)c2C(=O)c2c(NCCNCCO)ccc(NCCNCCO)c21`, the Potency is 2.35 µM (active).
`CS(=O)(=O)Nc1ccc([N+](=O)[O-])cc1Oc1ccccc1`: the “viability (% of control)” value is 92.8%.
Regarding `CCc1cccc2c3c([nH]c12)C(CC)(CC(=O)O)OCC3` (configuration not stated), the “viability (% of control)” value was 131%.
For the compound `CS(=O)(=O)CCNCc1ccc(-c2ccc3ncnc(Nc4ccc(OCc5cccc(F)c5)c(Cl)c4)c3c2)o1`, the Potency was 9.35 µM (active).
As for `COc1ccc2c(c1)c(CC(=O)O)c(C)n2C(=O)c1ccc(Cl)cc1`, the Potency is 18.7 µM (active).
Take `CC(C)NCC(O)COc1ccc(CCOCC2CC2)cc1` (configuration not stated): the “viability (% of control)” value was 93.3%.
Regarding `CN1CCC(=C2c3ccccc3CC(=O)c3sccc32)CC1`, the Potency was 23.5 µM (active).
Take `Clc1ccc2c(c1)C(N1CCNCC1)=Nc1ccccc1O2`: the “viability (% of control)” value was 103%.
Turning to `CN(C)C(=O)C(CCN1CCC(O)(c2ccc(Cl)cc2)CC1)(c1ccccc1)c1ccccc1`, the “viability (% of control)” value is 134%.
Take `CNCCCC12CCC(c3ccccc31)c1ccccc12`: the Potency was 16.6 µM (active).
Turning to `CC1(CN2CCC(n3c(=O)[nH]c4ccccc43)CC2)OCc2ccccc2-n2cccc21` (configuration not stated), the “viability (% of control)” value is 70.5%.

The nature of another test: Quantitative High-Throughput drug screen in 47 multiple myeloma cell lines against the NCATS MIPE library collection: KMS34_JCRB cell viability assay (AID 1918985).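 For viability, percent of control: 100% = DMSO-only wells and 0% = media-only wells.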 Note: nearly all actives have a fitted effect of over 40% in size. Conditions: KMS34 myeloma viability, CellTiter-Glo ATP luminescence, 48 h; series mostly up to 45.8 µM; viability, percent of control: at the top concentration. The gist of the method:
as §1
For the compound `COC(=O)Nc1nc2ccc(C(=O)c3cccs3)cc2[nH]1`, the Potency is 0.0026 µM (active).
Consider `CC(C(=O)O)c1cccc(C(=O)c2ccccc2)c1` (configuration not stated), for which the “viability, percent of control” value is 98.3%.
As to `Cn1cnc2c1c(=O)[nH]c(=O)n2C`, the Potency was 16.6 µM (active).
As to `CN(C)CCOC(c1ccccc1)c1ccccc1`, the “viability, percent of control” value is 113%.
For the compound `NC(=O)OCC(COC(N)=O)c1ccccc1`, the “viability, percent of control” value was 110%.
For the compound `C[C@@H]1CC(=O)NN=C1c1ccc(NN=C(C#N)C#N)cc1`, the Potency is 20.9 µM (active).
On the same count and under the same terms, the figure for `O=C1c2c(O)ccc(O)c2C(=O)c2c(NCCNCCO)ccc(NCCNCCO)c21` is 2.96 µM (active).
For the compound `CCc1cccc2c3c([nH]c12)C(CC)(CC(=O)O)OCC3` (configuration not stated), the “viability, percent of control” value is 114%.
As to `Cn1c(=O)c2[nH]cnc2n(C)c1=O`, the “viability, percent of control” value is 102%.
For `CS(=O)(=O)CCNCc1ccc(-c2ccc3ncnc(Nc4ccc(OCc5cccc(F)c5)c(Cl)c4)c3c2)o1`, the Potency is 29.6 µM (active).
Take `COc1ccc2c(c1)c(CC(=O)O)c(C)n2C(=O)c1ccc(Cl)cc1`: the “viability, percent of control” value was 114%.
Turning to `CC(C)NCC(O)COc1ccc(CCOCC2CC2)cc1` (configuration not stated), the Potency was 5.9 µM (active).
The same measure, in the same setting: then `Clc1ccc2c(c1)C(N1CCNCC1)=Nc1ccccc1O2`, with 18.7 µM (active).

The nature of the next test: Quantitative High-Throughput drug screen in 47 multiple myeloma cell lines against the NCATS MIPE library collection: OCIMY7_PLB cell viability assay (AID 1918987). Note: nearly all actives have a fitted effect of over 65% in size. Conditions: OCI-MY7 myeloma viability, CellTiter-Glo ATP, 48 h; series mostly up to 45.8 µM; viability (% of DMSO): at the top concentration. The gist of the method:
as §1
For `Clc1ccccc1C(c1ccccc1)(c1ccccc1)n1ccnc1`, the Potency is 18.7 µM (active).
In the case of `O=C1c2c(O)ccc(O)c2C(=O)c2c(NCCNCCO)ccc(NCCNCCO)c21`, the Potency was 1.05 µM (active).
As to `Nc1nnc(-c2cccc(Cl)c2Cl)c(N)n1`, the Potency is 33.2 µM (active).
Take `CS(=O)(=O)CCNCc1ccc(-c2ccc3ncnc(Nc4ccc(OCc5cccc(F)c5)c(Cl)c4)c3c2)o1`: the Potency is 0.0833 µM (active).

A further test is described as follows: Quantitative High-Throughput drug screen in 47 multiple myeloma cell lines against the NCATS MIPE library collection: OCIMY5_PLB cell viability assay (AID 1918988). Note: nearly all actives have a fitted effect of over 65% in size. Conditions: OCI-MY5 myeloma viability, ATP luminescence, 48 h; series mostly up to 45.8 µM; viability, % of control: at the top concentration. The gist of the method: as §1
For `NC(=O)NO`, the Potency is 0.235 µM (active).
On to `CS(=O)(=O)CCNCc1ccc(-c2ccc3ncnc(Nc4ccc(OCc5cccc(F)c5)c(Cl)c4)c3c2)o1`, for which the Potency is 0.0743 µM (active).
As to `CN1CCC(=C2c3ccccc3CC(=O)c3sccc32)CC1`, the Potency is 23.5 µM (active).
On to `CN(C)C(=O)C(CCN1CCC(O)(c2ccc(Cl)cc2)CC1)(c1ccccc1)c1ccccc1`, for which the Potency is 16.6 µM (active).

The next test is described as follows: Quantitative High-Throughput drug screen in 47 multiple myeloma cell lines against the NCATS MIPE library collection: OPM1_PLB cell viability assay (AID 1918989).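 For viability (% of control): 100% = DMSO-only wells and 0% = media-only wells.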 Note: nearly all actives have a fitted effect of over 40% in size. Particulars: CellTiter-Glo, 48 h; series mostly up to 45.8 µM; viability (% of control): at the top concentration. The gist of the method: as §1
Consider `NC(=O)NO`, for which the Potency was 0.833 µM (active).
Consider `OCCN1CCN(CCCN2c3ccccc3Sc3ccc(C(F)(F)F)cc32)CC1`, for which the Potency was 20.9 µM (active).
As for `Cn1c(=O)c2[nH]cnc2n(C)c1=O`, the “viability (% of control)” value was 137%.
For the compound `CS(=O)(=O)CCNCc1ccc(-c2ccc3ncnc(Nc4ccc(OCc5cccc(F)c5)c(Cl)c4)c3c2)o1`, the Potency is 6.62 µM (active).
In the case of `CN1CCN(C2=Nc3cc(Cl)ccc3Nc3ccccc32)CC1`, the Potency is 23.5 µM (active).
Regarding `CN1CCC(=C2c3ccccc3CC(=O)c3sccc32)CC1`, the Potency is 23.5 µM (active).
The same measure, in the same setting: the figure for `CNCCCC12CCC(c3ccccc31)c1ccccc12` is 23.5 µM (active).
